In the library only some 2.7% were active in any assay of this set; here they are far more common.
Tau fibril ThT: qHTS for Inhibitors of Tau Fibril Formation, Thioflavin T Binding. recombinant tau K18 P301L, heparin-induced fibrillization, ThT fluorescence. Potency, µM (titrated, usually from 57.4 µM), for inactives: at the top dose activity, negative = inhibition, hits mostly inhibitors. hit rate 2.1% among 270,000; further: potency means the concentration at half of the fitted maximal effect; nearly all actives have a fitted effect of over 55% in size
Target sequence (P10636 561-689 P618L limits assumed): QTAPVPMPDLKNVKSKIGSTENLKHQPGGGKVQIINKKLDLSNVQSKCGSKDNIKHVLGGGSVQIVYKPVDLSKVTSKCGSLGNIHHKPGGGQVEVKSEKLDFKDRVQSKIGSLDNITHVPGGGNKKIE
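Fibril formation assay: tau K18 P301L at 15 uM with trace Alexa 594 label, heparin inducer 20 uM, pH 7 sodium acetate buffer, 37 C for 6 hr; endpoint ThT signal.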
Tau fluor counter: Counterscreen qHTS for Inhibitors of Tau Fibril Formation, Fluorescence Polarization; tau K18 P301L (four-repeat tau fragment) Alexa594 fluorescence, heparin fibrillization; Potency, µM (series often up to 57.7 µM), for inactives: top-dose activity change, negative = decrease; AID 1463, 2008; hit rate 0.93% among 280,000; further: potency means the concentration at half of the fitted maximal effect; nearly all actives have a fitted effect of over 55% in size
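Human K18 P301L tau (15 uM unlabeled plus 0.24 uM Alexa 594-labeled, final) in 100 mM sodium acetate pH 7 was mixed with compound and 20 uM heparin and incubated 6 hr at 37 C.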
FBPA coupling cs: qHTS Assay for Inhibitors of Fructose-1,6-bisphosphate Aldolase from Giardia Lamblia: Coupling assay counterscreen; activity change, negative = inhibition, % at 58.2 µM, hits read low; hit rate 0.67% among 290,000; coupling enzyme system counterscreen, AmpLite Red fluorescence; in the data active means activity change below about -30%
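Counterscreen lacking aldolase: glyceraldehyde-3-phosphate coupling-enzyme reagent preincubated 10 min at RT with compound (at 57.5 uM final), then substrate/coupling system with AmpLite Red added; fluorescence read at 525/598 nm after 20 min RT.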
Tau FP inhib: qHTS for Inhibitors of Tau Fibril Formation, Fluorescence Polarization | Microtubule-associated protein tau (Homo sapiens), P10636 | K18 P301L tau heparin fibrillization, Alexa594 FP, 6 h | AID 1468, 2008 | Potency, µM (top dose mostly 57.7 µM), without a hit: at the highest dose activity, negative = inhibition, actives largely listed as inhibitors | hit rate 0.39% among 280,000; further: potency means the concentration at half of the fitted maximal effect; nearly all actives have a fitted effect of over 55% in size
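Human K18 P301L fragment (15 uM unlabeled plus 0.24 uM Alexa 594-labeled) in 100 mM sodium acetate pH 7 with compound, aggregation induced by 20 uM heparin for 6 hr at 37 C. ThT (30 uM) added for 1 hr, then Alexa 594 FP read.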
Numbers without * were called inactive; u = inconclusive; x = no result shown; [ ] = another dose, or the depositor's remark. Unless noted, the call rests on the fitted dose curve; in most records, active means well fitted curve in the direction sought with a large enough effect; inconclusive means small, poorly fitted or top-dose-only effect, or another doubt; inactive means no such curve, though single readings can be large; an effect the other way counts as inactive or inconclusive. On the % scale 0 is the no-effect control and ±100 the full control effect.

SMILES	Tau fibril ThT	Tau fluor counter	FBPA coupling cs	Tau FP inhib
Cc1nn(CC(=O)NCc2ccco2)c(=O)c2cc3ccccc3n12	7%	8%	x	6%
O=[N+]([O-])C(/C=C(/Cl)[N+](=O)[O-])=C(N1CCCCC1)N1CCCCC1	u	-4%	0	2%
N[C@H](CCC(=O)N[C@H](CSN=O)C(=O)NCC(=O)O)C(=O)O	22µM*	-22%	1	u
C=CCOC(=O)C1=C(C)N=c2s/c(=C3\C(=O)N(CC(=O)O)c4ccccc43)c(=O)n2C1c1ccc(OC)cc1 (configuration not stated)	4µM*	-11%	5	u
c1ccc2nc3c(nc2c1)c1ccccc1n3CCN1CCOCC1	-16%	-12%	-5	-20%
CC(=O)c1cc(O)c2ccccc2c1O	28µM*	u	-33*	u
Cc1cc(-n2c(SCc3ccccc3F)nc3n[nH]c(C)c3c2=N)ccc1Cl	5%	-21%	-1	18µM*
COc1ccccc1/C=N/Nc1cc(N(C)C)nc(N(C)C)n1	u	u	-31*	9%
COc1ccc2c(c1)C(=O)[C@@H](OC(=O)NCc1ccco1)[C@H](c1ccc(OC)c(Br)c1)O2	-12%	-10%	1	2%
c1ccc(-c2nc(-n3ccnc3)nc(-n3ccnc3)n2)cc1	-12%	-17%	-51*	-2%
NC(=O)c1ccc(NC(=O)COC(=O)c2c3c(nc4ccccc24)/C(=C\c2cccs2)CCC3)cc1	-10%	u	1	4.5µM*
COc1ccc(N2C(=O)/C(=C\c3ccco3)N=C2SCC(=O)NC(C)C)cc1Cl	u	-26%	0	u
O=c1onc2cnc3ccccc3n12	u	-3%	5	1%
CN1C(=S)N(c2cccnc2)C(=O)/C1=C\c1ccc(N(C)C)cc1	4µM*	u	-7	2%
Cc1cccc(CCn2c(=O)c3ccccc3n(Cc3cccc(F)c3)c2=O)c1	u	u	x	-13%
N=C1/C(=C\c2ccc(OC(=O)c3ccco3)cc2)C(=O)N=C2SC(N3CCCCC3)=NN12	x	x	6	x
CCCCN1C(=O)C2(NNc3ccccc3O2)c2ccccc21 (configuration not stated)	11µM*	11µM*[quencher]	-13	-13%
CCc1ccc2[nH]c(=O)c(C(c3nnnn3Cc3ccco3)N3CCC(C)CC3)cc2c1 (configuration not stated)	-13%	-21%	-1	6%
Oc1[nH]c2ccccc2c1N=Nc1ccc(F)cc1	2µM*	-28%	-1	2%
CCOc1ccc(NC(=O)c2c(NC(=O)c3ccccc3Br)sc3c2CCC(C)C3)cc1 (configuration not stated)	14µM*	-23%	x	u
Cc1ccc(C(=O)C(OC(=O)c2c(C)cc(=O)oc2C)c2ccccc2)cc1 (configuration not stated)	-17%	-14%	0	-4%
CCCCN(C)CC(O)Cn1cc(/C=C/C(=O)c2ccc(OC)c(OC)c2)c2ccccc21 (configuration not stated)	u	u	x	2%
CCc1ccc2oc(-c3cc(NC(=O)C(C)C)cc(C)c3O)nc2c1	4%	0%	x	-9%
O=C1C(Cl)=C(Nc2cccc(O)c2)C(=O)N1Cc1ccccc1	14µM*	u	1	-6%
Cc1c(N)cc(N)cc1C(=O)O	x	-8%	-35*	-10%
SMILES	Tau fibril ThT	Tau fluor counter	FBPA coupling cs	Tau FP inhib
Cc1cccc(NC(=O)CN2C(=O)S/C(=C\c3ccc(O)c([N+](=O)[O-])c3)C2=O)c1	6.3µM*	u	6	1%
Cc1cc(C)cc(NC(=S)/C(=C(\[O-])c2ccc(Cl)s2)[n+]2cccc(C)c2)c1	u	-21%	-4	-7%
COc1ccc(CN2C=C3C(=O)C(C)(OC(=O)CCc4ccccc4)C(=O)C=C3C=C2c2ccc(C#N)cc2)cc1 (configuration not stated)	u	-9%[11.6 µM]	-6	2%[11.6 µM]
CC(C)(C)c1cc[n+](/C(C(=S)NC2CC2)=C(/[O-])c2ccc(Cl)s2)cc1	u	-18%	-44*	-2%
CCCCNC(=O)CN1C(=O)c2c(c3ccccc3n2C)C1c1ccc(OC)cc1 (configuration not stated)	9%	5%	x	2%
CC1=NN(c2ccccc2)C(=O)/C1=C\c1cc(C)n(-c2cccnc2)c1C	u	-20%	-1	-8%
O=C(NCCO)Nc1ccc2nsnc2c1	4%	6%	-4	-4%
COc1cccc(OC)c1OCCN(C)C	-1%	1%	-34*	5%
COc1ccc(C(=O)N/C(=C\c2ccco2)C(=O)OCc2ccco2)cc1	x	-13%	-1	-2%
Cc1ccc(NC(=O)Cn2c(=O)n(Cc3ccc(C(=O)NCc4ccc5c(c4)OCO5)cc3)c(=O)c3ccccc32)cc1	2%	-18%	x	32µM*
COC(=O)c1ccc2c(c1)N(CC(=O)Nc1cccc(C(F)(F)F)c1)C(=O)c1ccccc1S2	6%	-3%	x	-6%
O=C1C(Cl)=C(N2CCCCC2)C(=O)N1Cc1ccccc1	u	-2%	5	-1%
COc1ccc(-n2nc(C(=O)c3cccs3)cc(-c3nc4ccccc4[nH]3)c2=N)cc1	4µM*	u	4	-3%
COc1ccc(Nc2nc3ccc(OC)cc3s2)cc1	13µM*	14µM*[quencher]	-3	-9%
Cc1nnc(N/N=C/c2ccc(-c3ccc(Br)cc3)o2)n1N	7.9µM*	u	-27	-15%
COc1cccc(CN2CCN(C3CSCCSC3)CC2CCO)c1 (configuration not stated)	8%	4%	-32*	5%
O=C(Nc1ccc(N2CCCC(O)C2)cc1)c1snc2c(=O)[nH]cnc12 (configuration not stated)	3.5µM*	-29%	2	0%
CCOC(=O)c1c(C)n(-c2ccccc2)c2ccc(OC(=O)c3ccc(OCC)c(OCC)c3)cc12	u	-12%	x	-15%
CCCn1c(-c2ccc(F)cc2)nc2c(NCCN3CCOCC3)nc(C)nc21	-4%	-2%	1	1%
CCN1CCc2c(sc(N)c2C(N)=O)C1	u	-7%	-15	u
CCOc1ccccc1C(=O)Oc1c(Sc2ccccc2)c(C)nn1C(C)(C)C	-11%	-14%	x	-2%
COc1ccc(C(=O)/C(=C\c2ccco2)N2C=CC=CC2=C(C#N)C#N)cc1	13µM*	u	0	u
COc1ccccc1NS(=O)(=O)c1cc(NC(=O)c2ccncc2)ccc1N1CCCC1	u	22µM*[quencher]	-12	1%
N#C/C(=N\Nc1ccccc1Cl)C(=O)c1ccccc1	20µM*	-22%	-3	u
COC(=O)CN1C(=S)N(c2ccc(OC)cc2)C(=O)/C1=C/c1ccc(N2CCOCC2)cc1	u	-28%	-3	13%
C/C(=N\NC(=O)C1CC1)c1ccccc1Br	x	x	0	x
Cc1ccc(-c2nnc3ccccc3c2C(=O)Nc2cccc(C(F)(F)F)c2)cc1	-5%	-9%	x	-4%
CCC(=O)Nc1cc(-c2cccc(C)c2)nn1-c1ccccc1	3%	-4%	x	-13%
COc1cccc(C(=O)Nc2c(C(=O)c3ccc(F)cc3)oc3ccccc23)c1	-3%	-16%	x	u
